Source: PubChem
D1 ag = activates the human D1 dopamine receptor; HEK293 T-REx D1 cells, calcium flux, agonist mode; AID 504660; activation, % at 2 µM; 360,000 tested, 1% active; in the data active = activation above about 30%; note: 0% is about no effect
Target sequence (P21728 whole entry, looked up): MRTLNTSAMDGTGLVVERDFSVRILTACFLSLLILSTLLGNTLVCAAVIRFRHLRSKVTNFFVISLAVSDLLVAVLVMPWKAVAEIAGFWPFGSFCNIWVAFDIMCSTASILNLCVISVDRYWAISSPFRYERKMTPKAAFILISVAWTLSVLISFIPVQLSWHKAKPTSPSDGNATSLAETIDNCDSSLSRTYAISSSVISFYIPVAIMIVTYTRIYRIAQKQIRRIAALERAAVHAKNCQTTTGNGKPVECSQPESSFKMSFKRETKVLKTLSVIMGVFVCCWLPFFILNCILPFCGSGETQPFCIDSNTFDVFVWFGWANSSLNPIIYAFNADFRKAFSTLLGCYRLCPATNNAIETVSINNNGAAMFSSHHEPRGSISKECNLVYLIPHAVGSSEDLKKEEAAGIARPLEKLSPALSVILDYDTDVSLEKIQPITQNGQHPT
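Tetracycline-induced HEK293 TREx D1 cells, force-coupled to calcium signalling, were dye-loaded with a no-wash calcium kit. Compound was pin-added after a 10 s baseline. Fluorescence was read kinetically at 1 cycle/s for 180 s, with calcium rises flagged as agonism.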
D1 antagonist = blocks dopamine activation of the human D1 receptor | P21728 | HEK293 TREx D1 cells, calcium flux, dopamine EC80; hits give low values | activity change, negative = inhibition, % at 10 µM | 360,000 tested, 3.2% active | AID 504652; in the data active = activity change below about -30%; note: % is set by controls: 0 for no effect and ±100 for the full control effect
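After overnight tetracycline induction at 30 C, force-coupled D1 HEK293 cells took up a no-wash calcium dye at room temperature. Compounds were added and monitored 180 s, and the response to EC80 dopamine was then recorded.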
D1 PAM = enhances dopamine response at the human D1 receptor | AID 504651 | potentiation, % at 10 µM | P21728 | HEK293 TREx D1 cells, calcium flux, dopamine EC20 potentiation | 360,000 tested, 0.036% active; in the data active = potentiation above about 30%; note: 0% is about no effect
D3 antag = D3 dopamine receptor (human) antagonism. P35462. D3R cells, DiscoveRx beta-arrestin luminescence, antagonist mode; hits give low values. max response, negative = inhibition, %. 360,000 tested, 2.5% active. AID 652054; in the data active = max response below about -50%; inconclusive = no clear call, values can overlap the other calls; note: % is set by controls: 0 for no effect and ±100 for the full control effect
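Cells plated overnight at 1500 cells/well, then exposed to library compounds with dopamine controls for 90 minutes at 37 degrees C. DiscoveRx reagent added for 30–60 minutes at room temperature; luminescence read, quantitative HTS format.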
D3 ag = agonists of human D3 dopamine receptor. P35462. D3R DiscoveRx beta-arrestin cells, luminescence, 90 min. max activation, %. 410,000 tested, 0.58% active; in the data active = max activation above about 30%; note: 0% is about no effect
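Agonist mode: compounds and dopamine controls were applied to plated cells for 90 min at 37 degrees C after an overnight attachment at 1500 cells/well. Luminescent read-out followed 30 - 60 minutes at room temperature with DiscoveRx detection reagent.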
Starred values were filed as active, the others as inactive; ? = inconclusive; / = not tested or not shown. A selection: hits, their analogues and other compounds. The true share with any hit is near 6%.

SMILES	D1 ag	D1 antagonist	D1 PAM	D3 antag	D3 ag
CCCC1(c2ccccc2)NC(=O)N(CC(=O)c2[nH]c(C)c(C(=O)OCC)c2C)C1=O (stereo not drawn)	39*	42	4	-1	-1
COc1ccccc1CNc1nc(Nc2ccc(C)cc2C)c2sccc2n1	/	/	/	0	-4
COc1ccc2nc(N3C(=O)C(O)=C(C(=O)c4ccco4)C3c3ccc(OC)c(OC)c3)sc2c1 (stereo not drawn)	/	/	/	-19	4
CCc1ccc(NC(=O)C(=O)NCCN2CCN(C(=O)c3ccco3)CC2)cc1	-1	-1	-1	25	73*
CCOC(=O)c1sc2ccccc2c1S(=O)(=O)Nc1ccc(OC)c(Cl)c1	7	-19	-6	/	6
COC(=O)c1nc(Cl)c(Cl)c(N)c1Cl	0	-31*	-3	12	11
COc1ccc(S(=O)(=O)N2CCCC(C(=O)NCc3ccccc3)C2)cc1 (stereo not drawn)	18	-31*	-6	-12	15
Cc1ccc(-c2nc(Nc3cccc(O)c3)c3ccccc3n2)cc1	7	-30*	-14	1	-3
CCOc1ccc(S(=O)(=O)NCCC(=O)NCC(c2ccc(OC)cc2)N2CCCCC2)cc1 (stereo not drawn)	2	3	-2	?	-32
O=C(CN1C(=O)CC(c2ccc(F)cc2)=Nc2ccccc21)NCc1ccccc1Cl	3	-46*	2	/	-17
CCOc1ccccc1NC(=O)c1c(Br)cnn1C	2	12	-6	15	35*
COc1ccccc1C(=O)Nc1ccnn1C1CCN(Cc2cn(C)c3ccccc23)CC1	6	-13	-2	2	2
O=C(O)Cn1c2ccccc2c2n[nH]c(=S)nc21	0	-33*	-6	-12	5
Cc1[nH]n(-c2ccccc2)c(=O)c1N=Nc1cccc(C(=O)O)c1	1	-37*	3	-12	5
Clc1cccc(Cl)c1NC1=NCCN1	5	-82*	-3	/	7
O=C(CCNC(=O)c1ccc(Br)cc1)NCC1COc2ccccc2O1 (stereo not drawn)	9	-41*	2	10	-8
Cc1c(NC(=O)c2cc(-n3cnnc3)ccc2Cl)cccc1-c1nc2ccccc2s1	1	-39*	-3	26	-13
CC(=O)c1c(C)oc2c(Br)cc(NS(=O)(=O)c3ccc(Br)cc3)cc12	4	-47*	-8	/	-7
CCOC(=O)C1CCN(S(=O)(=O)Cc2ccccc2)CC1	0	11	-3	23	-10
COc1ccc(NC(=O)CCc2c(C)nc3c(c2C)c(=O)n(C)c(=O)n3C)c(OC)c1	1	-7	-4	/	1
OC(c1cc(C(F)(F)F)nc2c(Cl)cc(Cl)cc12)C1CCCCN1 (stereo not drawn)	32*	26	14	31	1
COc1ccc(C2C=C(c3cccs3)Nc3nc(CCCO)nn32)cc1 (stereo not drawn)	64*	8	7	/	/
O=C(N/N=C/c1ccc([N+](=O)[O-])cc1)c1ccc(NS(=O)(=O)c2cccs2)cc1	1	-11	-4	0	-1
NC(=S)NNc1ccnc2cc(Cl)ccc12	1	-11	-5	-24	-9
O=C(C(Br)=Cc1ccccc1)c1ccccc1	/	/	/	?	-34
COc1cccc(CNC(=O)c2cc(C)nc3c2c(C)nn3-c2ccc(C)cc2)c1	2	-11	-4	/	37*
Cc1c(CCC(=O)NCc2ccc(F)cc2)c(=O)oc2cc(O)ccc12	1	-7	-2	/	-21
CCOC(=O)C(NC(=O)c1ccccc1)(OCc1ccc(F)cc1)C(F)(F)F (stereo not drawn)	-1	-12	-7	3	27
Cc1noc(C)c1C(=O)N1CCC1(C)C(=O)NS(=O)(=O)c1cccc(F)c1 (stereo not drawn)	/	/	/	11	5
O=[N+]([O-])c1ccc(N2CCN(CCO)CC2)cc1NCc1ccco1	1	-13	-1	-63*	-14
